Measured values: PubChem BioAssay AID1030 (National Center for Advancing Translational Sciences (NCATS), 2008)
Among all 220,000 compounds or so, about 16,000 (7.3%) were called active. Roughly 25% stayed inconclusive and do not appear here. The call rests on the fitted dose curve; in most records, active means well fitted inhibition curve with a large enough effect (not every such curve was filed as active); inconclusive means small, poorly fitted or top-dose-only effect, or another doubt; inactive means no such curve, though single readings can be large or run the other way. This excerpt belongs to a sample that is enriched for actives.

The compounds below were run against Aldehyde dehydrogenase 1A1 (Homo sapiens) (UniProt P00352) (assay: qHTS Assay for Inhibitors of Aldehyde Dehydrogenase 1 (ALDH1A1)). Details: Purified ALDH1A1, NADH fluorescence, propionaldehyde substrate; series mostly up to 75.3 µM; activity, negative = inhibition: at the top concentration.
Potency means the concentration at half of the fitted maximal effect.
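Wherever activity, negative = inhibition is given: plate controls were no enzyme wells and a reference inhibitor.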

Chain of Aldehyde dehydrogenase 1A1 (Homo sapiens) (P00352 whole entry, looked up): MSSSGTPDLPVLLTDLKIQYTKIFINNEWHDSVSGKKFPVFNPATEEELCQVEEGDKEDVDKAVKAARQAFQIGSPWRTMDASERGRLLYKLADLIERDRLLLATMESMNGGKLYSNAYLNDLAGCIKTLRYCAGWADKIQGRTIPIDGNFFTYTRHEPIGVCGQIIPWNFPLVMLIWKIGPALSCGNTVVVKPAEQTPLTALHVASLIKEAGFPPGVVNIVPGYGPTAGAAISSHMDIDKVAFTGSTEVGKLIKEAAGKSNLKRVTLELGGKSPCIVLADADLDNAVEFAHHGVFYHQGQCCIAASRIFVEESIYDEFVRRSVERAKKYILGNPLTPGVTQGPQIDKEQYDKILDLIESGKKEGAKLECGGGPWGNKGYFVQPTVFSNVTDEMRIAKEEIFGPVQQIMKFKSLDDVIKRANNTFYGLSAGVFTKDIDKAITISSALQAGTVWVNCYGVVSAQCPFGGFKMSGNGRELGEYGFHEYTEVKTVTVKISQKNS

Potency, active:
Cc1nc2sc(C(=O)c3ccccc3)c(N)c2c2c1CCCC2 3980 nM
Clc1ccc(C2=CSC3=Nc4cccc5cccc(c45)N23)cc1 7940 nM
CCN(CC)c1ccc2oc(=O)c(C)nc2c1 1000 nM
CCOC(=O)CN1C(=O)C(=O)c2cc(C)ccc21 178 nM
CCS(=O)(=O)c1cc([N+](=O)[O-])c(Sc2ccccc2N)s1 3550 nM
Cc1cccc2c1N(CCOc1ccccc1)C(=O)C2=O 224 nM
O=[N+]([O-])c1ccc(N2CCN(c3ccc(O)cc3)CC2)c(Cl)c1 7940 nM
CCCCC(CC)CNC(=O)C(=O)C1C(=O)Nc2ccccc21 (stereo not given) 2000 nM
CCOC(=O)C(=O)C1C(=O)Nc2ccccc21 (stereo not given) 14100 nM
CC(C)OC(=O)CN1C(=O)C(=O)c2ccccc21 63.1 nM
Cc1nc(C)c(C(=O)Nc2cccc(C)c2C)o1 17800 nM
Cc1cccc2c1N(CC(=O)OC(C)C)C(=O)C2=O 20 nM

Potency, inactive:
O=C(CCn1c(SCC(=O)c2ccccc2)nc2ccccc2c1=O)NCc1ccc(F)cc1

activity, negative = inhibition, inactive:
CCC(=O)Nc1cc(C(F)(F)F)ccc1N1CCCC1 11.1%
O=C(Nc1ccc(N2CCN(C(=O)c3cccs3)CC2)cc1)c1cccnc1Cl 0.829%
Cc1c(Br)c([N+](=O)[O-])nn1CC(=O)Nc1sc2c(c1C(=O)OC(C)C)CCC(C)C2 (stereo not given) 11.3%
O=C(C1CCCO1)N1CCN(C(=S)NC2CC2)CC1 (stereo not given) -0.777%
COc1c(C(C)C)oc2cc3oc(=O)ccc3cc12 -1.48%
Brc1cc(/C=N/n2cnnc2)oc1Br 9.74%
C(=N/N1CCN(c2ccccc2)CC1)/c1cccs1 4.36%
N#Cc1ccc(COC(=O)Cn2nnc(-c3ccccc3)n2)cc1 -12.2%
Cc1cn(C2OC[C@@H](O)[C@@H]2CO)c(=O)[nH]c1=O (stereo not given in full) 9.87%
CC(C)(C)n1nnnc1C(c1ccc(F)cc1)N1CCN(Cc2ccc3c(c2)OCO3)CC1 (stereo not given) -1.16%
CCOc1ccc(NC(=O)CC2NCCNC2=O)cc1 (stereo not given) 9.3%
CCOC(=O)N/N=C/c1cccnc1 14.9%
CSc1nc(C)nc(C2CC2)c1C#N -9.62%
CCCOC(=O)c1[nH]c2c(c1C)C(=O)CC(c1cccs1)C2 (stereo not given) 12.3%
CCOc1ccc(S(=O)(=O)N(CC(=O)NCC(F)(F)F)Cc2ccco2)cc1 3.47%
Cc1ccsc1/C=N/n1c(=S)[nH]nc(C)c1=O -0.343%
CCN(CC)S(=O)(=O)c1ccc(C)c(NC(=O)COc2ccc(Br)cc2Cl)c1 0.658%
COc1cc(C(=O)N(Cc2ccc(N(C)C)cc2)C2CCS(=O)(=O)C2)cc(OC)c1OC (stereo not given) -4.2%
COC(=O)c1nc(NC(=O)c2ccc(F)cc2)n[nH]1 7.95%
CCCCC(=O)NNC(=S)NC(=O)C(c1ccccc1)c1ccccc1 0.816%
CCn1c(-c2ccncc2)n[nH]c1=S 1.16%
CCOc1ccc(NC(=O)c2cc(C)nc3ccccc23)cc1 0.296%
O=C(O)COc1ccc(/C=N/O)cc1Br -1.14%
COc1ccc(C)cc1NC(=O)CCC(=O)Nc1nnc(C(F)(F)F)s1 4.14%
Cc1ccc(S(=O)(=O)CCC(=O)OCc2ccccc2)cc1 -5.01%
CC(=O)N(CN1C(=O)C2C3C=CC(C3)C2C1=O)c1cccc(Cl)c1 (stereo not given) 0.697%
COc1ccc(NC(=O)c2ccc(OC)cc2)cc1 -2.23%
CN(Cc1cccc2ncccc12)C(=O)CC1C(=O)NCCN1Cc1ccc(F)cc1 (stereo not given) -10%
COCCNC(=O)C(OC(=O)c1cccs1)c1ccc(F)cc1 (stereo not given) 3.83%
COc1cc(NC(=O)c2cc([N+](=O)[O-])ccc2Br)ccc1NC(=O)c1ccco1 -7.19%
CN(C(=O)CSc1nnc(-c2c[nH]c3ccccc23)o1)C1CCS(=O)(=O)C1 (stereo not given) -2.95%
Cc1ccc(S(=O)(=O)NC2(C(F)(F)F)NC(=O)N(CCc3ccccc3)C2=O)cc1 (stereo not given) 11.8%
CC(C)OCCCNC(=S)N1CCC(C(=O)c2ccc3c(c2)OCCO3)CC1 -11.4%
Cc1ccc(C(=O)N/N=C\c2cc(Br)c(Br)o2)cn1 -1.22%
CCC(C)NC(=O)c1ccccc1NC(=O)c1ccccc1N(C)S(C)(=O)=O (stereo not given) 3.65%
Cc1cc(C)n(Cc2cnc(N3CCOCC3)s2)n1 1.49%
CC/C(=N\NC(=S)NC(C)C)c1ccc(OC(F)F)cc1 -4.98%
Cc1ccccc1-c1ccc(C(=O)O)s1 -7.43% [at 120 µM]
Cc1cccc(C)c1OCC(O)CN1CCCCC1 (stereo not given) 0.0933%
Cc1ccccc1CC1(CO)CCCN(Cc2ccc3c(c2)OCCO3)C1 (stereo not given) 9.96%
O=C(NCc1ccc(F)cc1)C(c1ccccc1)N(C(=O)c1csnn1)C1CC1 (stereo not given) -7.36%
Cc1nn(CC(=O)N/N=C/c2ccc(F)cc2)c(C)c1[N+](=O)[O-] 8.02%
CCCCN(C)CCNC(=O)CSCc1ccc(C)cc1 -9.11%
COc1ccc(/C=C2\SC(=S)N(CC(=O)NNC(=O)c3ccncc3)C2=O)cc1 0.464%
COc1ccc(N2CCN(C(=O)C3CCN(S(=O)(=O)c4ccc(C)cc4)CC3)CC2)cc1 -7.46%
Cc1ccc(C)c(NC(=O)CCC(=O)NNC(=O)c2cccs2)c1 1.54%
N#Cc1ccc(C(c2nnnn2CCc2ccccc2)N2CCCCCC2)cc1 (stereo not given) -7.57%
Cc1ccc(-c2cn(S(=O)(=O)c3cccc([N+](=O)[O-])c3)nc2N)cc1 4.26%
CN(C)S(=O)(=O)c1cccc(C(=O)Nc2cccnc2)c1 -7.62%
Cc1ccccc1CC1(CO)CCCN(C(=O)c2cc(-c3ccccc3)no2)C1 (stereo not given) 6.3%
CC1=C(C)C(=O)OC(C(C)C2CCC3C4CC=C5CC(OC6OC(COC7OC(CO)C(O)C(O)C7O)C(O)C(O)C6O)CC(O)C5(C)C4CCC23C)C1 (stereo not given) -0.525%
CCNC(=S)NNC(=O)c1ccc2ncccc2c1 -2.18%
CCOc1cccc(C(=O)Nc2cccnc2)c1 13.5%
O=c1c(Cl)c(NC2CC2)cnn1-c1ccccc1 3.08%
COc1ccccc1-c1nnc(SCC(=O)Nc2cc(C)on2)o1 10.9%
CSCCC(NC(=O)C1CCC(C)CC1)C(=O)NCc1ccco1 (stereo not given) 5.15%
CN(C)c1nccc(NCc2ccccc2)c1C#N -5.36%
